An excerpt weighted towards active compounds, which were near 17% of everything screened.
DT40 TDP1 no CPT: qHTS for Inhibitors of human tyrosyl-DNA phosphodiesterase 1 (TDP1): qHTS in cells in absence of CPT | DT40 Tdp1-/- hTDP1 cells, no CPT, ATP luminescence, 48 h | Potency, µM (titrated, usually from 46.2 µM), usual class: inhibitors | actives 15% (n = 420,000) | AID 686978, 2013; also: nearly all actives have a fitted effect of over 55% in size
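Chicken DT40 Tdp1-/- cells stably complemented with human TDP1 were seeded at 400 cells/well with DMSO in place of 20 nM camptothecin. After compound pinning, cells grew at least 48 hr at 37 °C; viability read by CellTiter-Glo luminescence.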
ClpP mod: qHTS Assay for Activators of ClpP; ATP-dependent Clp protease proteolytic subunit (Bacillus subtilis (strain 168)), P80244; purified B. subtilis ClpP, FRET peptide cleavage, 20 min; Potency, µM (titrated, usually from 57.5 µM); actives 1.9% (n = 340,000); AID 651965, 2013; active = well fitted falling curve with a large enough effect; inconclusive = small, poorly fitted or top-dose-only effect; inactive = no such curve, though single readings can be large or run the other way; also: the source files actives as falling curves though it sought activators and does not explain the sign; nearly all actives have a fitted effect of over 65% in size
Target sequence (P80244 whole entry, looked up): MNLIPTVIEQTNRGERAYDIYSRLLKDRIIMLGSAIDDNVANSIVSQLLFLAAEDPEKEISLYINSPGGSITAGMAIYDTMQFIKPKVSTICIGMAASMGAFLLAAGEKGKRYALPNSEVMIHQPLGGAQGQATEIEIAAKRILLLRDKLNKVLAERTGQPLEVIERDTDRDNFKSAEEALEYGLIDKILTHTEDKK
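Purified B. subtilis ClpP, 10 microg/mL final in Tris/HCl pH8 with KCl, BSA, glycerol and Tween-20, cleaved an Abz/nitrotyrosine-quenched decapeptide. Fluorescence (ex 320, em 430) was read at 0 and 20 min at room temperature. Delta was normalized to 5.8 microM ADEP and DMSO/no-enzyme controls.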
TDP1 inh: TDP1 (human) enzyme inhibition | recombinant TDP1, AlphaScreen DNA substrate cleavage | Potency, µM (top dose mostly 130 µM), actives largely listed as inhibitors | actives 0.28% (n = 350,000) | AID 485290; also: nearly all actives have a fitted effect of over 40% in size
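Recombinant human Tdp1 (E. coli-expressed, 1 nM final) preincubated with compounds 15 min at room temperature, then 5'-biotin/3'-phosphotyrosine-FITC DNA substrate (15 nM final) added for 5 min. AlphaScreen beads (10 ug/ml final) added 10 min; cleavage lowers signal.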
DT40 TDP1 CPT: DT40-hTDP1 cell growth loss with CPT | chicken DT40 Tdp1-/-;hTDP1 cells + 20 nM CPT, ATP luminescence, 48 h | Potency, µM (highest dose often 46.2 µM), usual class: inhibitors | actives 12% (n = 420,000) | AID 686979; also: nearly all actives have a fitted effect of over 55% in size
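Chicken DT40 Tdp1-/- cells stably complemented with human TDP1 were seeded at 400 cells/well in medium containing 20 nM camptothecin, exposed to pin-transferred compounds, and grown at 37 °C for at least 48 hr. Viability was read as ATP luminescence.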
Numbers stand for hits; i = inactive; ? = inconclusive; nt = not tested or not shown; ! = a repeat was not active; [ ] = remark or other dose. Unless noted, calls follow the shape of the dose curve; as a rule, active = well fitted curve in the direction sought with a large enough effect; inconclusive = small, poorly fitted or top-dose-only effect, or another doubt; inactive = no such curve, though single readings can be large; an effect the other way counts as inactive or inconclusive.

SMILES	DT40 TDP1 no CPT	ClpP mod	TDP1 inh	DT40 TDP1 CPT
CCc1ccc(S(=O)(=O)Nc2cccc(-c3ccc4nncn4n3)c2)s1	15µM	nt	i	?
COc1ccc(N(C)S(=O)(=O)c2cccc(C(=O)Nc3cccc(C(=O)NC4CC4)c3)c2)cc1	16.4µM	i	i	14.6µM
O=C(O)c1cccnc1SC1CC(=O)N(c2cccc(C(F)(F)F)c2)C1=O (stereo not given)	i	i	i	i
CC[C@@]1(O)C[C@H](O[C@H]2C[C@H](N(C)C)[C@H](O[C@H]3C[C@H](O)[C@H](O[C@H]4CCC(=O)[C@H](C)O4)[C@H](C)O3)[C@H](C)O2)c2c(cc3c(c2O)C(=O)c2c(O)cccc2C3=O)[C@H]1C(=O)OC	0.237µM	nt	nt	0.211µM
O=C(/C=C/c1cccs1)Nc1ccc(Br)cn1	0.33µM	nt	i	0.26µM
COc1cc2nc(=S)n3[nH]c(COc4ccccc4C)nc3c2cc1OC	5.8µM	i	i	1.2µM
O=C(/C=C/c1ccccc1)OCc1cnc(Cl)s1	i	i	i	i
COc1cc(NC(=O)Nn2cnnc2)cc(OC)c1OC	i	nt	i	i
Cc1c(Cc2ccc3c(c2)OCO3)sc(NC(=O)c2cccc3ccccc23)c1C(N)=O	?	i	i	?
Cc1ccc2nc(N=C(N)N)nc(C)c2c1	23.1µM	nt	i	?
O=C(CSc1nc(Nc2ccccc2)nc(N2CCOCC2)n1)Nc1ccc2c(c1)OCCO2	i	i	i	i
CC(C)NC(=O)C1CCN(C(=O)c2cc3sccc3n2Cc2ccc(F)cc2)CC1	7.31µM	i	i	6.51µM
Cc1nc2ccc(NS(=O)(=O)c3ccccc3F)cc2s1	?	i	i	?
O=C(CSc1nccn1-c1ccc(Cl)cc1)N1CCCc2ccccc21	14.6µM	i	i	?
CCOC(=O)c1c(-c2ccc(Br)cc2)csc1NC(=O)c1ccc(C(C)(C)C)cc1	i	?	i[12.3 µM]	i
COc1ccccc1C(=O)C1CCCN(C(=O)CCn2cnnn2)C1 (stereo not given)	i	i	nt	i
CCc1ccc(-n2c(SCc3nc(-c4cc(OC)ccc4OC)no3)nnc2-c2ccccc2)cc1	21µM	i	i	18µM
Cc1ccc(NC(=O)CC2SC3=NCCCN3C2=O)c(C)c1 (stereo not given)	16µM	i	i	9.2µM
Cc1nnnn1/C(=C\c1ccccc1)C(=O)OCC(=O)Nc1cccc(S(=O)(=O)N(C)C)c1	7.3µM	i	i	10µM
CCC(=O)Nc1ccc(C)cc1-c1nc2ccccc2n(CC(=O)Nc2ccccc2Cl)c1=O	i	i	i	?
O=C(NC(=S)NCCc1ccccc1)c1cccc(Cl)c1	i	i	i	i
CCCCN(C=O)c1c(CC)nc2ccc(C(=O)N3CCN(c4ccccc4)CC3)cn12	?	i	nt	?
Cc1ccc(/C=C2\SC(=S)N(CCC(=O)NNS(=O)(=O)c3ccccc3)C2=O)cc1	i	nt	nt	i
O=[N+]([O-])c1ccc(Cn2cc(-c3cccc(C(F)(F)F)c3)nn2)cc1	15.8µM!	i	nt	?
Cc1cc2oc(C(=O)N3CCN(Cc4ccccc4)CC3)c(C)c2cc1C	?	i	nt	26µM
SMILES	DT40 TDP1 no CPT	ClpP mod	TDP1 inh	DT40 TDP1 CPT
O=C(C[C@@H]1C/C=C\CCCC(=O)OC[C@@H]2CCCN2C1=O)N[C@@H](CO)Cc1ccccc1	i	i	i	i
O=C(CN1C(=O)CCSc2ccc(S(=O)(=O)N3CCCC3)cc21)Nc1cccc(F)c1	?	i	i	13µM
O=C(NCc1ccccc1F)C1CCN(c2nnc(-n3cccc3)s2)CC1	?	i	i	?
C=CCN1CN(S(=O)(=O)c2cccs2)c2nc3ccccc3nc21	i	25µM	i	i
CCOc1ccc(NS(=O)(=O)c2ccc(C(=O)NCc3ccncc3)cc2)cc1	13µM	i	nt	?
Cc1ccccc1Cn1c2ccccc2c2cnn(CC(=O)NCc3ccccn3)c(=O)c21	?	i	i	?
O=C(NC1CCCCC1)NC1CCCCC1	i	nt	i	i
COc1ccc(C(N)c2csc(Nc3cc(Oc4ccccc4)ncn3)n2)cc1 (stereo not given)	23.1µM	i	nt	23.1µM
COCCn1c(C)cc(C(=O)CSc2nc3ccccc3o2)c1C	?	i	i	26µM
CC(=O)c1cc2c(cc1NC(=O)c1ccc(C)cc1)OCO2	nt	nt	i	nt
CCOc1ccccc1NC(=O)CSc1nc(-c2cccs2)cc(C(F)(F)F)n1	i	i	i	i

Screening data from PubChem BioAssay.
